Unmarked numbers belong to inactive results.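 The calls were made as follows: active = AUC reduced over 20% with Padj below 0.05 in at least 2 of 3 replicates; inactive = otherwise.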
Assays:
Assay in all cases: growth AUC relative to DMSO control (median of replicates) (fraction); higher = more growth (less inhibition), active = hit call of the paper
Settings in all cases: 20 µM; 24 h
Akkermansia muciniphila = tested on: Akkermansia muciniphila
In short: (§1)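 Starting at OD600 0.05, gut bacterial monocultures in mGAM were grown anaerobically at 37 °C with 20 µM compound (1% DMSO) under pierced gas-permeable seals. OD600 was read every hour for 24 h, and the lowest OD of each curve was set to 0. Area under the growth curve was normalised to the plate median of solvent-only wells, or to row and column medians on the industrial chemical plate, and the median of three biological replicates grown on separate days is given.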

Bacteroides caccae = tested on: Bacteroides caccae
In short: as §1

Bacteroides clarus = tested on: Bacteroides clarus
In short: as §1

Bacteroides dorei = tested on: Bacteroides dorei
In short: as §1

Bacteroides stercoris = tested on: Bacteroides stercoris
In short: as §1

[1] = tested on: Bacteroides thetaiotaomicron
In short: as §1

Bacteroides uniformis = tested on: Bacteroides uniformis
In short: as §1

[2] = tested on: Bifidobacterium longum subsp. longum
In short: as §1

Clostridium difficile = tested on: Clostridium difficile
In short: as §1

Collinsella aerofaciens = tested on: Collinsella aerofaciens
In short: as §1

Row | Compound | growth AUC (Akkermansia muciniphila) | growth AUC (Bacteroides caccae) | growth AUC (Bacteroides clarus) | growth AUC (Bacteroides dorei) | growth AUC (Bacteroides stercoris) | growth AUC [1] | growth AUC (Bacteroides uniformis) | growth AUC [2] | growth AUC (Clostridium difficile) | growth AUC (Collinsella aerofaciens)
1 | Br[C@@H]1CC[C@@H](Br)[C@@H](Br)CC[C@@H](Br)[C@@H](Br)CC[C@H]1Br | 1.01 | 0.983 | 0.795 (active) | 0.924 | 0.573 (active) | 0.967 | 0.928 | 0.779 (active) | 1.01 | 0.796 (active)
2 | CCCCOCCOCCOCc1cc2c(cc1CCC)OCO2 | 0.968 | 0.968 | 0.983 | 1.01 | 1.01 | 0.96 | 0.948 | 1.03 | 1.03 | 0.98
3 | CCCNCCOc1c(Cl)cc(Cl)cc1Cl | 0.946 | 0.972 | 0.979 | 0.985 | 0.898 | 0.979 | 1 | 0.918 | 0.973 | 0.98
4 | COc1nc(OC)nc(C(=O)c2cccc(F)c2N(C)S(=O)(=O)C(F)F)n1 | 0.993 | 1 | 1 | 1 | 1.07 | 1.01 | 1.03 | 1.03 | 1.04 | 1.04
5 | Nc1ccc(S(=O)(=O)Nc2cnc3ccccc3n2)cc1 | 0.923 | 1.01 | 0.99 | 1.02 | 1.01 | 0.946 | 0.984 | 1.12 | 0.975 | 0.982

Reference: the supplement of paper PMC12669032
